Results on 5 compounds are retold here after PubChem BioAssay (EPA / NIEHS).

Results filed as inconclusive are left out. Calls of active or inactive are those of the source. Rule for the calls: active = hit-call score of the fitted dose curve at least 0.9, where 1 is the maximum; inconclusive = response in the unintended direction; inactive = score below 0.9.

For assay [1], the target named is Voltage-dependent N-type calcium channel subunit alpha-1B (Rattus norvegicus) (UniProt Q02294). Briefly: NVS_IC_rCaChN: NovaScreen (NVS) Ion Channel Assay for rat Calcium Channel, Type N (CaChN) (AID 2283317).
For assay [2], the target named is rat Vasopressin 1 Receptor (V1), Avpr1a (gene 25107) (UniProt P30560). Briefly: NVS_GPCR_rV1: NovaScreen (NVS) G Protein-Coupled Receptor Assay for rat Vasopressin 1 Receptor (V1) (AID 2283316). The gist of the method: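 Radioligand binding on rat liver membranes, 1.5 h incubation, filter-based scintillation counting. Single 25 uM screen in duplicate; chemicals meeting threshold (e.g. 30% inhibition) run in concentration-response up to 50 uM.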

A short description of assay [3]: NVS_IC_rCaDHPRCh_L: NovaScreen (NVS) Ion Channel Assay for rat Calcium Channel, Type L, Dihydropyridine Site (CaDHPRCh_L) (AID 2283320). The gist of the method:
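Radioligand binding to dihydropyridine site on rat cortical membranes, filter-based scintillation counting, 1 h after dosing. Screened in duplicate at 25 uM; actives rerun in concentration-response up to 50 uM. Loss of signal versus DMSO baseline.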

The target in assay [4] is bovine Gamma-Aminobutyric Acid Type A Receptor BDZ, alpha 1 site (GABARa1), GABRA1 (gene 780973) (UniProt P08219). Nature of the assay: NVS_LGIC_bGABARa1: NovaScreen (NVS) Ligand-Gated Ion Channel Assay for bovine Gamma-Aminobutyric Acid Type A Receptor BDZ, alpha 1 site (GABARa1) (AID 2283321). The gist of the method:
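Radioligand competition binding on bovine cortical membranes, 0.75 h, filter-based scintillation counting. Primary single concentration 25 uM in duplicate; actives rerun in concentration-response to 50 uM max. Loss of signal fitted versus DMSO.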

In assay [5] the target is Sodium channel protein type 1 subunit alpha (Rattus norvegicus) (UniProt P04774). Briefly: NVS_IC_rNaCh_site2: NovaScreen (NVS) Ion Channel Assay for rat Sodium Channel, Site 2 (NaCh) (AID 2283322).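 Note: hit means loss of radioligand binding signal relative to DMSO so AC50 marks displacement.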 The gist of the method: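 Membranes: rat forebrain. Format: competitive radioligand displacement, filter separation, scintillation readout, 1 h exposure. Primary screen in duplicate at 25 uM; actives retested in concentration series.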

The target in assay [6] is rat Neonicotinoid receptor (NNR), Chrna7 (gene 25302) (UniProt Q05941). Nature of the assay: NVS_LGIC_rNNR_BungSens: NovaScreen (NVS) Ligand-Gated Ion Channel Assay for rat Neonicotinoid receptor (NNR) (AID 2283315). The procedure, abridged: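 Radioligand displacement binding on rat cortical membranes, 2.5 h incubation, filtration and scintillation counting. Loss of specific binding fitted relative to DMSO.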
rat Neonicotinoid receptor (NNR), Chrna7 (gene 25302), sequence (Q05941 whole entry, looked up): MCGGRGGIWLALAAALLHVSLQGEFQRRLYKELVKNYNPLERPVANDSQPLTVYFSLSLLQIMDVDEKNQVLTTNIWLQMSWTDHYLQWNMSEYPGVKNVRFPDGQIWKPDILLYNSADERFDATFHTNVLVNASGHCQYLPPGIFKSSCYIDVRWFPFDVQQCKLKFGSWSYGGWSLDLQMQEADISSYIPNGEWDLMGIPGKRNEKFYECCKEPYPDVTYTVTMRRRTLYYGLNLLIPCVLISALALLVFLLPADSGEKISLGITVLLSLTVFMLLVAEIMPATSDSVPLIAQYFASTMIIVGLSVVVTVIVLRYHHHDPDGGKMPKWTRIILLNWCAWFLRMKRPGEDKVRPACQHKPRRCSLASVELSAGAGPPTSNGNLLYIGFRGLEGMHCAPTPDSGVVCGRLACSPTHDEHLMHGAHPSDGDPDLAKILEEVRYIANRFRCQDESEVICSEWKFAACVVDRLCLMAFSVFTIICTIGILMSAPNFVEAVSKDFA

bovine Gamma-Aminobutyric Acid Type A Receptor BDZ, alpha 1 site (GABARa1), GABRA1 (gene 780973), sequence (P08219 whole entry, looked up): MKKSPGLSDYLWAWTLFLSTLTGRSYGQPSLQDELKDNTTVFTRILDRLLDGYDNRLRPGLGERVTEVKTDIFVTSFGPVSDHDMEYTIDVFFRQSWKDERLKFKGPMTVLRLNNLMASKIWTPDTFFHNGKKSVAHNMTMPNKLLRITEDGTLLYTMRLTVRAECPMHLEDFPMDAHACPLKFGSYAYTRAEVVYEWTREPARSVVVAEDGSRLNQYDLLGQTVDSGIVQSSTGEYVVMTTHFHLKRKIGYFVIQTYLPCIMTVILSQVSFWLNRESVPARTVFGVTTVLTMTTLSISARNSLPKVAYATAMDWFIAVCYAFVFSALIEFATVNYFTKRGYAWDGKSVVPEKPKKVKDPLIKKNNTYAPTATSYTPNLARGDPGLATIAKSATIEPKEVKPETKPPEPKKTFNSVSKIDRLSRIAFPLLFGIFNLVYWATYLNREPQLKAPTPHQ
rat Vasopressin 1 Receptor (V1), Avpr1a (gene 25107), sequence (P30560 whole entry, looked up): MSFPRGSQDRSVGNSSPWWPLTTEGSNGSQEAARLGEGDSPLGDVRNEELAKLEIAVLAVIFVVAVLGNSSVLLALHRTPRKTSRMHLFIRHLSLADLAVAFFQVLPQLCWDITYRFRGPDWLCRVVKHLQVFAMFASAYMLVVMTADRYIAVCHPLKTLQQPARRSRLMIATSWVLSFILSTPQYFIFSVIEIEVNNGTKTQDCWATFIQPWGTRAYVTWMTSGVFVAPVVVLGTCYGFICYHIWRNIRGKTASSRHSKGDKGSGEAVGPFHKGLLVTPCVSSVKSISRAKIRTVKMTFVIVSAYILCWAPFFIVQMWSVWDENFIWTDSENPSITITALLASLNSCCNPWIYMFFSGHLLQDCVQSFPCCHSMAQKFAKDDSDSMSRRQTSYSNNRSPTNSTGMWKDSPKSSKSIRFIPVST

Regarding `CCCCCCCCCc1ccc(O)cc1`, the result in assay [1] was inactive.

In the case of `CCC(C)(CC)c1cc(NC(=O)c2c(OC)cccc2OC)on1`, in assay [2], the AC50 was 2.57 µM (active). Besides, the result in assay [3] was inactive.

Consider `Cc1cc2c3c(c1)C(c1ccccc1)=N[C@@H](NC(=O)c1ccncc1)C(=O)N3CC2`, for which the AC50 in assay [4] is 25 µM (active).

Turning to `C[C@]12CCC(=O)C=C1CC[C@@H]1[C@@H]2CC[C@@]2(C)[C@H]1CC[C@]2(C)O`, the AC50 in assay [5] is 3.26 µM (active).

`O=C(N[C@H]1CN2CCC1CC2)c1cc2ccoc2cn1`: the AC50 in assay [6] is 0.0114 µM (active); in assay [5], 11.7 µM (active). Moreover, the result in assay [1] was inactive.

The AC50 is the midpoint of the concentration-response curve, whichever way the signal moves.
